Results published in the OligoGym collection.

Target: FGFR1
Assay: pooled miR-30 sensor sort-seq; sequence = guide strand
Conditions: shRNA
Also: reference of the scale not given here.

| Sequence | sensor-assay potency score (higher = more potent) |
| --- | --- |
| TCTTAAGTGAAGCACCTCCATC | -1.39 |
| TTTGTGTTTTCTTCATAGCTAT | -0.428 |
| TAAATCTCTGGTAACGACCCTT | 0.102 |
| TGAACTTCACTGTCTTGGCAGC | -0.906 |
| TCTCGGTGTATGCACTTCTTGG | -1.66 |
| TTACACATGAACTCCACGTTGC | 0.903 |
| TGTCTTTTTATAGTAGTCGATG | -1.03 |
| TTGAAGGTGGGTCTCTGTGAGG | -0.69 |
| TTCATCATCTCCATTTCTGAGA | -0.548 |
| TTTTATAGTAGTCGATGTGGTG | -0.492 |
| TTGTGCACAGCCATCTGGCTGT | -0.135 |
| TAGCGGTGCAGAGTGTGGCTGT | -0.244 |
| ATCATGTACAGCTCGTTGGTGC | -0.372 |
| TTCTTTTCCATCTTTTCTGGGG | -0.274 |
| TTTTAATATATAGCAACTGATG | -1.31 |
